Most compounds without a hit are left out; they make up all but 3.5% or so of the library.
FBW7 activator: activators of human E3 ligase FBW7. Q969H0. AlphaScreen FBW7–phospho-cyclin E peptide binding, activator screen. normalized activity (activation), % at 26.1 µM. actives 0.13% (n = 650,000). AID 1259310; in the data active means normalized activity above about 1.9%;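 further: purified mutant Fbw7 with reduced substrate affinity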
TEAD-YAP inh: TEAD-YAP interaction inhibition; HEK-TIYL cells, TEAD-Gal4/YAP UAS-luciferase luminescence; inhibition, % at 9.12 µM; actives 1.4% (n = 640,000); in the data active means inhibition above about 32%;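 further: 0% = median of test compound wells and 100% = reference inhibitor wells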
GPR151 ag: human GPR151 activation. actives 1% (n = 650,000). activation, % at 11.2 µM. Q8TDV0. PathHunter beta-arrestin GPR151 cells, luminescence; in the data active means activation above about 4.9%;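 further: 0% = median of compound wells and 100% = cells with positive control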
MITF inh: inhibitors of human MITF; actives 0.91% (n = 650,000); inhibition, % at 2.6 µM; AlphaScreen MITF homodimerization, bead proximity signal; in the data active means inhibition above about 50%;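 further: 0% = vehicle wells with protein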
Target sequence (O75030 whole entry, looked up): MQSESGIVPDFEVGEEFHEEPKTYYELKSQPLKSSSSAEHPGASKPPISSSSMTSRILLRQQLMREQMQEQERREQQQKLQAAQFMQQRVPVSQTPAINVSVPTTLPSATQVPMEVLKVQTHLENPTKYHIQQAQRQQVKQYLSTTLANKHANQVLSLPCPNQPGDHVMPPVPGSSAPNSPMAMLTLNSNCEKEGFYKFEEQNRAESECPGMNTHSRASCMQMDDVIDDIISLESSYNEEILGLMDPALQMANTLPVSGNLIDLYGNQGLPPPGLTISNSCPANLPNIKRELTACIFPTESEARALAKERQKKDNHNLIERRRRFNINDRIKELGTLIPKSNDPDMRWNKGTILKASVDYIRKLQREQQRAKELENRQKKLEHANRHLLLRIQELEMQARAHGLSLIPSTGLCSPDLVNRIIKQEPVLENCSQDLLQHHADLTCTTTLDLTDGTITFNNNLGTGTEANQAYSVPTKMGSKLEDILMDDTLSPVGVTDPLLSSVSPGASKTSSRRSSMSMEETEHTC
MITF confirm: confirmation of human MITF inhibitors; shares compounds with MITF inh; actives 16% (n = 4,700); AlphaScreen MITF homodimerization, biotin/His-MITF beads; inhibition, % at 2.6 µM;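 active means inhibition above a cutoff derived from the DMSO control wells, cut at about 28% in these data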;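 further: 0% = MITF dimer wells with DMSO only; inhibitors lower the bead chemiluminescence by keeping MITF from dimerizing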
AlphaScreen DR: AlphaScreen optical interference, dose response counter-screen | actives 6% (n = 480) | shares compounds with MITF inh | IC50, µM | AID 1259373 | AlphaScreen optical interference counterscreen, cell-free; call rule not given here
AlphaScreen intf2: optically interferes with AlphaScreen signal; actives 7.6% (n = 4,700); inhibition, % at 2.6 µM; AID 1259376; shares compounds with MITF inh; LysRS AlphaScreen counterscreen, signal interference, triplicate;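 active means inhibition above a cutoff derived from the DMSO control wells, cut at about 30% in these data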
Starred values were filed as active, the others as inactive.

For CCC(C)N1CCN(Cc2cc(OC)ccc2OC)CC1 (stereo not given) the results were FBW7 activator 0, TEAD-YAP inh -7, GPR151 ag 1, MITF inh 57*, MITF confirm -2 and AlphaScreen intf2 3.
For CC1(C)CC2CC(C)(CN2CCC#N)C1 (stereo not given) the results were FBW7 activator 0, TEAD-YAP inh 2, GPR151 ag 0, MITF inh 53*, MITF confirm -12 and AlphaScreen intf2 -9.
Screening COc1ccc(N2C(=O)/C(=C\c3ccc(C)o3)C(=O)NC2=S)cc1 returned FBW7 activator 0, TEAD-YAP inh -2, GPR151 ag -1 and MITF inh -3.
For CCN1CCN(Cc2ccc(NC(=O)CCc3nc(C4=CCN(C)CC4)no3)cc2)CC1 the results were FBW7 activator 3.9*, TEAD-YAP inh 5, GPR151 ag 0, MITF inh 59*, MITF confirm 63* and AlphaScreen intf2 42*.
Screening O=C(c1ccc2c(c1)ncn2C1CCCCCC1)N1CCC2(CC1)OCCO2 returned FBW7 activator 0, TEAD-YAP inh -11, GPR151 ag 0 and MITF inh -1.
For CCCCS(=O)(=O)NC1=NCN(CCOS(=O)(=O)NC(C)C)CN1 the results were FBW7 activator 0, TEAD-YAP inh 6, GPR151 ag -1 and MITF inh -7.
Screening CCc1ccc(CN2CCN(Cc3ccccc3C)CC2)cc1 returned FBW7 activator 0, TEAD-YAP inh 4, GPR151 ag 2, MITF inh 65*, MITF confirm 3 and AlphaScreen intf2 11.
Screening CN1CCN(Cc2ccc([N+](=O)[O-])s2)CC1 returned FBW7 activator 0, TEAD-YAP inh -2, GPR151 ag 3, MITF inh 56*, MITF confirm 6 and AlphaScreen intf2 12.
`CN1CC2([N+](=O)[O-])C=CC(=O)C([N+](=O)[O-])(C1)C2` (stereo not given) gave FBW7 activator 0, TEAD-YAP inh 8, GPR151 ag -1 and MITF inh 29.
`CCN(CC)C(C)C(=O)c1ccccc1` (stereo not given) gave FBW7 activator 0, TEAD-YAP inh -3, GPR151 ag 0 and MITF inh -6.
For O=[N+]([O-])c1cccc(CN2CCN(Cc3ccc(F)cc3)CC2)c1 the results were FBW7 activator 0, TEAD-YAP inh 5, GPR151 ag 0, MITF inh 66*, MITF confirm -16 and AlphaScreen intf2 -5.
For CC1(C)CC(=O)c2sc(N[N+](=O)[O-])nc2C1 the results were FBW7 activator 0, TEAD-YAP inh -13, GPR151 ag 0, MITF inh 84*, MITF confirm -1 and AlphaScreen intf2 -4.
Fc1ccc(CN2CCN(Cc3ccccc3Cl)CC2)cc1 was read as FBW7 activator 0, TEAD-YAP inh -12, GPR151 ag 0, MITF inh 70*, MITF confirm 11 and AlphaScreen intf2 30*.
CC1(C)COP(=O)(C(NS(=O)(=O)c2ccccc2)C(Cl)(Cl)Cl)OC1 (stereo not given) was read as FBW7 activator 0, TEAD-YAP inh -7, GPR151 ag -1 and MITF inh 0.
For Cc1ccccc1CN1CCN(Cc2ccccc2Cl)CC1 the results were FBW7 activator 0, TEAD-YAP inh 12, GPR151 ag 0 and MITF inh 11.
Screening CC(=O)c1ccc(-c2ccc(C=C3C(=O)NC(=S)NC3=O)o2)cc1 returned FBW7 activator 0, TEAD-YAP inh -12, GPR151 ag 0 and MITF inh 28.
`Cc1ccc(/C=C2\C(=O)NC(=S)N(c3cccc(F)c3)C2=O)o1` gave FBW7 activator 0, TEAD-YAP inh 0, GPR151 ag 2 and MITF inh 12.
Screening CN(N=O)c1cc(O)ccc1O returned FBW7 activator 0, TEAD-YAP inh 7, GPR151 ag 1, MITF inh 78*, MITF confirm 62*, AlphaScreen DR >6.5 and AlphaScreen intf2 -19.
Screening COc1ccc(OC)c(CN2CCN(Cc3ccccc3)CC2)c1 returned FBW7 activator 0, TEAD-YAP inh -5, GPR151 ag 0 and MITF inh 6.
For COc1ccc(CN2CCN(C(C)C)CC2)c(OC)c1 the results were FBW7 activator 0, TEAD-YAP inh 2, GPR151 ag 0, MITF inh 71*, MITF confirm 7 and AlphaScreen intf2 16.

Screening data from PubChem BioAssay.
